The nature of assay [1]: anti-His antibody binders, primary screen, artefact control for SMM control protein annotation, biochemical, small-molecule microarray, 635 nm fluorescence (AID 1128).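 Also: score merges feature fluorescence with signal-to-noise for each printed compound spot.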 The following applies: anti-His Alexa647 antibody binding, higher = more signal.
The test system of assay [2] is Human papillomavirus type 1a E7 protein (residues 1-88). Nature of the assay: HPV1a E7 small-molecule binders, primary screen, biochemical, small-molecule microarray, residues 1-88, 635 nm (AID 1129). The following applies: small-molecule microarray binding, fluorescence 635 nm; higher = more signal.
Assay [3] has as its target Focal adhesion kinase 1 (Homo sapiens) (UniProt Q05397). Briefly: small-molecule microarray binders of FAK, primary screen, biochemical, 635/667 nm fluorescence, BSA, DTT (AID 1130).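 Also: composite of spot emission at 667 nm and signal to noise over triplicate slides.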 The following applies: PTK2 binding, 635 nm fluorescence, higher = more signal.
Assay [4] concerns Fibrinogen (Alexa647-labelled). Briefly: fibrinogen binders on compound microarrays, profiling panel, artefact control for SMM control-protein annotation, biochemical, small-molecule microarray, 635/667 nm fluorescence (AID 1131).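 Also: z-score merges 667 nm fluorescence with per-spot signal-to-noise over triplicate slides.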 The following applies: fibrinogen-A647 binding fluorescence, higher = more signal.
The target in assay [5] is Follistatin (Homo sapiens) (UniProt P19883). Briefly: follistatin binders on small-molecule microarrays, primary screen, biochemical, small-molecule microarray, 635/667 nm fluorescence (AID 1132). Particulars: FST binding, 635 nm fluorescence, higher = more signal.
The target of assay [6] is Fibroblast growth factor 2 (Homo sapiens) (UniProt P09038). Briefly: FGF2 binders on small-molecule microarrays, primary screen, biochemical, small-molecule microarray, 635/667 nm fluorescence (AID 1133). Particulars: small-molecule microarray binding, FGF2, fluorescence 635/667; higher = more signal.
Assay [7] in a line: mitochondrial membrane potential change in A549 cells, profiling panel, cell-based, JC-1 fluorescence, basal, 24 h, 100 nL (AID 1138).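 Also: A549 lung adenocarcinoma cells under basal conditions with no added stimulus; test concentration not given here.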 The following applies: higher = more signal.
In another assay the test system is Lefty1. Nature of the assay: Lefty1 binders on small-molecule microarrays, primary screen, biochemical, small-molecule microarray, 635/667 nm fluorescence (AID 1139). Particulars: small-molecule microarray binding, fluorescence 635/667; higher = more signal.
Assay [8] deals with wheat germ agglutinin (Triticum aestivum), Alexa647-labelled. Nature of the assay: wheat germ agglutinin binders on compound microarrays, profiling panel, artefact control for SMM control-protein annotation, biochemical, small-molecule microarray, 635/667 nm fluorescence (AID 1140).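 Also: score merges 667 nm feature emission with signal to noise over triplicate slides.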 Particulars: WGA-A647 binding, 635 nm fluorescence, higher = more signal.
In assay [9] the target is Luciferin 4-monooxygenase (Photinus pyralis) (UniProt P08659). Nature of the assay: firefly luciferase enzyme inhibitors, primary screen, biochemical, luminescence, purified enzyme, 2006 set (AID 1141).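 Also: cell-free assay with purified firefly luciferase at 100 ng per well in PBS; test concentration not given here.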 Particulars: SteadyGlo luminescence, 30 min, higher = more signal, called active from +8 up or from −8 down.

Activity calls are given as the source filed them.

Follistatin (Homo sapiens), sequence (P19883 whole entry, looked up): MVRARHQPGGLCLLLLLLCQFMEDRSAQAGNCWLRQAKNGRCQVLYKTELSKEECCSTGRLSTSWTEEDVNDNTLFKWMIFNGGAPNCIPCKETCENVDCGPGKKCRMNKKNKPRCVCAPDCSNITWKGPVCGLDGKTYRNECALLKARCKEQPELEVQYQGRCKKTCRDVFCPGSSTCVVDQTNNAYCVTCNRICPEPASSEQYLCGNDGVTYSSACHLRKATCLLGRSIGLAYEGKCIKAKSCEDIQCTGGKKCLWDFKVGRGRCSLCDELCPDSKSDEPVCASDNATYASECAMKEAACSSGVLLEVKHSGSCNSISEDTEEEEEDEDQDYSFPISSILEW
Luciferin 4-monooxygenase (Photinus pyralis), sequence (P08659 whole entry, looked up): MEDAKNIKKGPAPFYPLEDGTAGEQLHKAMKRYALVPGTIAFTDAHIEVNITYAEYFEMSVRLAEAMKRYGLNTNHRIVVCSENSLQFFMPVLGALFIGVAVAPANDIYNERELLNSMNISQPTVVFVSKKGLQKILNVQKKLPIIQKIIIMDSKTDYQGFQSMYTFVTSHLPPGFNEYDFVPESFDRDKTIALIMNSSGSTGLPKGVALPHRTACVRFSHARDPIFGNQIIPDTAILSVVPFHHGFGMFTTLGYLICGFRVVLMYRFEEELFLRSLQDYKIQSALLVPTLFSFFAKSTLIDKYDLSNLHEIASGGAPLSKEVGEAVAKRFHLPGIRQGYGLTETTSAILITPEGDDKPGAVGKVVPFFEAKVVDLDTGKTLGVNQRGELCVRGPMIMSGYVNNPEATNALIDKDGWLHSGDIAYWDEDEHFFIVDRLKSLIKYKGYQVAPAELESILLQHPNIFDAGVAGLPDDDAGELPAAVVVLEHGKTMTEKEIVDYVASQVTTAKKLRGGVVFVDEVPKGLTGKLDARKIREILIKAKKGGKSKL
Focal adhesion kinase 1 (Homo sapiens), sequence (Q05397 whole entry, looked up): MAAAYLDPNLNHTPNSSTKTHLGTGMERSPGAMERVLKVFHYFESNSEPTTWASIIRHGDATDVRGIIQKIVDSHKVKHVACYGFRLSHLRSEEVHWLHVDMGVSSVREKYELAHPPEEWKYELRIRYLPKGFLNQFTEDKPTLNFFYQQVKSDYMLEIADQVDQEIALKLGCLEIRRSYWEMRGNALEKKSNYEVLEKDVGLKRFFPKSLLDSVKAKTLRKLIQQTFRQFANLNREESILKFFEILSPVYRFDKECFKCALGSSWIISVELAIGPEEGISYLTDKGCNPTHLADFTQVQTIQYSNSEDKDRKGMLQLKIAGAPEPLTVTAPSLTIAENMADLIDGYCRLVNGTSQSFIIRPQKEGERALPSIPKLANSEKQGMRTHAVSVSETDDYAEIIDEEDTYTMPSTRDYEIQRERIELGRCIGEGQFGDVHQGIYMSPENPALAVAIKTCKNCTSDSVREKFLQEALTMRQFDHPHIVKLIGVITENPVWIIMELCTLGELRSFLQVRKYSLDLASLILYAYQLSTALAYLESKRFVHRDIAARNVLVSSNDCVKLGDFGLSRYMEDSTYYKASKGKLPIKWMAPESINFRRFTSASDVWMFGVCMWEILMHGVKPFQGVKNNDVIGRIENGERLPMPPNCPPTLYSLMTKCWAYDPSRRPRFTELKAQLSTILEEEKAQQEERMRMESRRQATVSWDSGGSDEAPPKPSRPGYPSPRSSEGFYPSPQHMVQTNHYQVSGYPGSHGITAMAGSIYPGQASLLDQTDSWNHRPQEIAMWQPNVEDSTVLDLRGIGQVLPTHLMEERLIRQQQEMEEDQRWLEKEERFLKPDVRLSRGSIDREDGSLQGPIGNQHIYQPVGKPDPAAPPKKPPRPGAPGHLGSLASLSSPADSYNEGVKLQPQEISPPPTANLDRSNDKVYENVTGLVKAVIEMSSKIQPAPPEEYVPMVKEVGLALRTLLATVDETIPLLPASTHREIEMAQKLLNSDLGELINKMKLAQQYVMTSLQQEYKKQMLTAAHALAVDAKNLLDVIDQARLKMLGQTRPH
Fibroblast growth factor 2 (Homo sapiens), sequence (P09038 whole entry, looked up): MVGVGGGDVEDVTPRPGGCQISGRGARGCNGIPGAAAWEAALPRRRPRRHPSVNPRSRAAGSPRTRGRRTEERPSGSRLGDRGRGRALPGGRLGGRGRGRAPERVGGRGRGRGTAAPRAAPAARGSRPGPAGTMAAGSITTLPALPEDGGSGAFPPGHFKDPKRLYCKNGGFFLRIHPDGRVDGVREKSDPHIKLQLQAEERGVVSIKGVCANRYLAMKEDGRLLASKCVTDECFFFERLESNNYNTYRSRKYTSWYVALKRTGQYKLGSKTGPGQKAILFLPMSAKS

For `[N-]=[N+]=Nc1ccccc1C[C@@]1(C(=O)NCC(O)CO)N=C(c2ccc(OCCCO)cc2)O[C@@H]1c1ccccc1` (stereo not given in full), the composite z-score in [1] is -0.0048; in assay [2], 1.2; in [3] it was 0.206; in [4], 0.54; in [5], -0.327; in assay [6] it was 0.0559. For the same compound, the composite z-score in the assay with Lefty1 was -0.867; in [8], 0.436. Also, the z-score in assay [7] was 1; in assay [9], -2.44 (inactive).

On to `Cc1ccc(S[C@]2(C(=O)NC3CC3)CC(=O)N(C(C)C)[C@@H]2c2ccc(CO)cc2I)cc1`, for which the composite z-score is 1.49 in [1]; 0.882 in [2]; 0.411 in assay [3]; -0.36 in assay [4]; 0.536 in assay [5]; -0.471 in assay [6]. For the same compound, the composite z-score with Lefty1 was found to be 0.303; in [8], 0.969. The z-score in [7] is 0.51; in assay [9], 1.29 (inactive).

Take `CN1C(=O)[C@@H]2[C@@H](CC(COc3ccccc3)=C3[C@@H](CCc4ccccc4)OB(O)C[C@@H]32)C1=O`: the composite z-score in assay [1] is -0.526; in assay [2], -0.211; in [3] it was -0.175; in assay [4], 0.48; in [5], 0.127; in assay [6], -0.0572. The composite z-score in the assay on Lefty1 is -0.0163; in assay [8], 0.469. Moreover, the z-score in assay [7] is 0.208; in assay [9] it was -0.326 (inactive).

On to `CC1CC/C=C\[C@H]2OC34C=CCN(Cc5ccccc5)C(=O)[C@H]3N(CCCCCCO)C(=O)[C@@H]4C2C(=O)O1` (stereo not given in full), for which the composite z-score in [1] is 0.607; in assay [2], -0.415; in assay [3], -0.28; in assay [4], -1.31; in assay [5], -0.909; in [6], -0.808. Moreover, the composite z-score with Lefty1 was -0.869; in [8], -0.51. The z-score in assay [7] is 0.856; in assay [9], -1.51 (inactive).

Turning to `COC(=O)[C@@]1(Cc2ccc(OC)cc2)[C@H]2c3cc(C(=O)N4CCCC4)n(Cc4ccc(C(F)(F)F)nc4)c3C[C@H]2CN1C(=O)c1ccccc1`, the composite z-score is 1.4 in assay [1]; 1.22 in assay [2]; 1.14 in [3]; 0.683 in assay [4]; 0.0995 in [5]; -0.342 in assay [6]. Further, the composite z-score in the assay with Lefty1 is 0.087; in assay [8] it was 0.902. Also, the z-score is 0.939 in [7] and -7.63 (inactive) in [9].

Take `C=C(COC)C(=O)CC[C@@H](OC(=O)c1ccccc1-c1ccccc1C(=O)O)c1ccc(OCCO)cc1`: the composite z-score in assay [1] was -0.0978; in assay [2] it was -0.0905; in assay [3], -0.0142; in assay [4] it was -1.48; in assay [5], 1.45; in assay [6], 1.42. The composite z-score turned out to be 1.48 in the assay with Lefty1 and 0.595 in assay [8]. Further, the z-score in assay [7] is 0.0645; in [9] it was -3.04 (inactive).

Regarding `COCCCNC(=O)[C@@]1(CCC(=O)OC(C)(C)C)COC(c2ccc(OCCCO)cc2)=N1`, the composite z-score in [1] turned out to be 0.839; in [2], 1.27; in assay [3], 0.403; in assay [4] it was 1.04; in assay [5] it was 0.636; in [6] it was 0.502. Besides, the composite z-score in the assay with Lefty1 was -0.322; in assay [8], 0.386. The values for the z-score in assay [7] and in assay [9] were -0.274 and 0.75 (inactive), respectively.

`CCC(CC)C(O)C1C=CC2C(=O)N(c3ccccc3)C(=O)C2N1Nc1ccccc1F` (stereo not given): the composite z-score is 1.62 in assay [1]; 1.16 in assay [2]; 0.869 in [3]; 0.94 in assay [4]; 0.337 in assay [5]; -0.557 in [6]. For the same compound, the composite z-score came out at 0.128 with Lefty1 and 0.416 in assay [8]. Further, the z-score in assay [7] is -0.231; in [9], 0.211 (inactive).

On to `O=C1C=C(c2ccccc2)C(=O)C2=C1CC([C@H]1Oc3ccccc3S(=O)(=O)N3CCC[C@@H]13)=CC2`, for which the composite z-score was -0.105 in assay [1]; 0.154 in assay [2]; -0.263 in assay [3]; -0.472 in [4]; 0.316 in assay [5]; 0.669 in assay [6]. The composite z-score with Lefty1 is 0.132; in assay [8], 0.145. Further, the z-score in [7] was -1.32; in assay [9], -1.49 (inactive).

In the case of `CC(C)=CCCC(C)=CC(O)C1C=CC2C(=O)NC(=O)C2N1Nc1ccc(Cl)cc1Cl` (stereo not given), the composite z-score in assay [1] was 0.0944; in assay [2], 1.19; in assay [3], 1.15; in assay [4], 0.44; in assay [5], 1.29; in assay [6], -0.935. Further, the results for the composite z-score (in the assay with Lefty1; in assay [8]) were 0.0724 and 0.863, respectively. The z-score in assay [7] was -0.974; in assay [9], -0.889 (inactive).

Regarding `O=C1O[C@H](Cc2ccccc2)[C@@H]2[C@H]3C=CCCC=C3CN2[C@H]1Cc1ccc(O)cc1`, the composite z-score is 1.38 in assay [1]; -1.36 in assay [2]; 0.203 in assay [3]; -2.73 in assay [4]; 0.16 in [5]; -0.579 in assay [6]. For the same compound, the results for the composite z-score (with Lefty1; in assay [8]) were 0.262 and 0.778, respectively. Besides, the z-score was -0.653 in assay [7] and -0.992 (inactive) in [9].

As to `C=CCC(OC(C)=O)[C@@H]1[C@@H](N(Cc2cc3ccccc3o2)C(=O)c2cccc3ccccc23)c2cc(OCCCO)ccc2N1C(=O)c1ccc2ccccc2n1` (stereo not given in full), the composite z-score was -0.164 in assay [1]; -0.332 in assay [2]; 0.169 in assay [3]; -0.137 in assay [4]; 0.403 in assay [5]; 0.285 in assay [6]. Moreover, the composite z-score with Lefty1 is 0.496; in assay [8], -0.0075. In addition, the values for the z-score in assay [7] and in assay [9] were -0.0913 and -0.305 (inactive), respectively.

`COc1ccc([Si](C)(C)[C@H]2[C@H](CC(=O)N3CCC[C@H]3CO)O[C@@]3(C(=O)N(Cc4ccc(N5CCCCC5=O)cc4)c4ccccc43)[C@@H]2C)cc1`: the composite z-score was determined as 0.952 in assay [1]; 1.17 in assay [2]; 0.516 in assay [3]; 0.655 in [4]; 1.27 in assay [5]; 1.17 in assay [6]. Further, the values for the composite z-score (with Lefty1; in [8]) were 1.49 and 0.513, respectively. For the same compound, the values for the z-score in assay [7] and in assay [9] were 1.39 and 0.627 (inactive), respectively.

Consider `COC(=O)[C@@]1(Cc2ccc(OC)cc2)[C@H]2c3cc(C(=O)N4CCCC4)n(CCn4cc([N+](=O)[O-])nc4C)c3C[C@H]2CN1C(=O)c1ccccc1`, for which the composite z-score in [1] is 3.4; in assay [2], 1.2; in assay [3], 1.07; in [4], 1; in [5], 0.116; in assay [6], -0.322. Also, the composite z-score in the assay with Lefty1 is -0.19; in [8] it was 0.907. In addition, the z-score in assay [7] was 1.33; in assay [9] it was 1.22 (inactive).

In the case of `Cc1ccc(S[C@]2(C(=O)NCCCN(C)C)CC(=O)N(C3Cc4ccccc4C3)[C@@H]2c2ccc(CO)cc2I)cc1`, the composite z-score in assay [1] is 0.0192; in assay [2] it was 0.132; in assay [3], -0.0489; in [4], 0.493; in [5], 0.135; in assay [6], -0.813. In addition, the composite z-score in the assay on Lefty1 was -0.515; in [8], 0.0805. Moreover, the z-score in [7] was -0.522; in assay [9] it was -0.222 (inactive).

For the compound `COCCOC(=O)N1C(=O)[C@@]2(c3cc(C#CCC(C(=O)OC)C(=O)OC)ccc31)[C@H](C(N)=O)[C@H]1C(=O)O[C@H](c3ccccc3)[C@H](c3ccccc3)N1[C@@H]2c1ccc(O)cc1`, the composite z-score came out at 2.22 in assay [1]; 1.23 in [2]; 0.601 in [3]; 0.92 in assay [4]; 1.33 in assay [5]; 0.468 in [6]. The composite z-score amounted to 1 in the assay with Lefty1 and 1.06 in [8]. Besides, the z-score was -2.31 in assay [7] and -0.878 (inactive) in [9].
